Sampled rows, rich in hits. Any-hit rate of the full collection: about 1.5%.
TCR act: activates T cell receptor signaling. primary human leukocytes, anti-CD3, IL-2 HTRF, 48 h. Potency, µM (series often up to 9.22 µM), inactives show at the highest dose activation of IL-2 secretion, most hits filed as activators. 330,000 tested, under 10 active. AID 504894; note: % of control where 0% means no effect
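HTRF read-out of IL-2 secretion: europium cryptate donor excited at 320nm, d2 acceptor emission at 665nm. Cells were primary human leukocytes incubated 48 hr with compounds and a-CD3 beads, supplying TCR signal only.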
BRCA1 expr up: increases BRCA1 expression. MCF7-BRCA1-FFLuc reporter, luminescence, 48 h; response scale: scaled: vehicle 0%, 10 µM genistein 100%. Potency, µM (highest dose often 46.1 µM), without a hit: top-dose activation, hits mostly activators. 380,000 tested, 1.1% active. AID 624202; note: potency is the fitted concentration of half-maximal effect; nearly all actives have a fitted effect of over 80% in size
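First, MCF7-BRCA1-FFLuc cells (2000/well) attach for 2 h; next, compounds are pin-added and incubated 48 h at 37 °C; finally, luciferase reagent is added and luminescence read after 15 min.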
Akt phos inh: Akt phosphorylation inhibition; Neuro2A IGF-stimulated pAkt S473 HTRF, 20 min; hits give low values; activity change, % for hits at 50 µM; 360,000 tested, 0.32% active; in the data active = activity change below about -80%; inconclusive = mostly about -51% to -80%; note: % is set by controls: 0 for no effect and ±100 for the full control effect
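Neuro2A cells (4,500/well, DMEM with 0.5% FBS) were treated with compound at a single 50 µM final concentration, stimulated with 6 nM IGF for 20 min at 37 °C, and lysed. Phospho-Akt Ser473 was read by HTRF as 665/615 ratio ×10^4.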
PINK1 expr mod: PINK1 expression modulation; PINK1 immunofluorescence, high-content cytometry, 24 h; Potency, µM (series often up to 76.6 µM), without a hit: at the top dose activation (PINK1 increase), hits mostly activators; 410,000 tested, 0.2% active; active = well fitted activation curve with a large enough effect; inconclusive = small, poorly fitted or top-dose-only effect; cell line not stated here; note: potency is the fitted concentration of half-maximal effect; % of control where 0% means no effect; nearly all actives have a fitted effect of over 65% in size
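Measures PINK1 amount and localization on or inside mitochondria by immunofluorescence. Stable cells get compounds at 5 concentrations for 24 hours before fixation and staining; CCCP controls included.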
* = called active by the depositor; i = inactive; ? = inconclusive; nt = no result given; [ ] = dose if it differs, or a comment. Unless noted, calls come from the whole dose curve; as a rule, active = well fitted curve in the direction sought with a large enough effect; inconclusive = small, poorly fitted or top-dose-only effect, or another doubt; inactive = no such curve, though single readings can be large; an effect the other way counts as inactive or inconclusive.

SMILES	TCR act	BRCA1 expr up	Akt phos inh	PINK1 expr mod
COc1cc(=O)n2c(c1C(=O)NCc1nonc1C)CCN(Cc1c[nH]c3ccccc13)CC2	nt	nt	nt	1%
CC(=O)Nc1cccc(OCC(=O)Nc2sccc2C(N)=O)c1	5%	4µM*	i	0%
Cn1c(-c2ccc(C#N)cc2)c(C#Cc2ccccc2)c2ccccc21	-2%	-47%	i	2%
Cc1ccn2c(Nc3ccc4c(c3)OCO4)c(-c3ccccn3)nc2c1	7%[46.1 µM]	-86%	i	40µM*
O=C(NCCc1c[nH]c2ccccc12)c1ccccc1	nt	13µM*	i	0%
O=c1c(-c2ccccc2)nc2cnc(N3CCOCC3)nc2n1CCc1ccccc1	nt	nt	nt	1%
CC(=O)c1ccc(OCc2cc(C(=O)N(C)Cc3nc4c(C)cccc4[nH]3)no2)cc1	5%	-19%	i	3%
CCOC(=O)c1noc2ncn(CC(=O)Nc3ccc(C)c(F)c3)c(=O)c12	nt	-1%	nt	3%
Fc1ccc(OCc2nc(-c3cccs3)no2)cc1	0%	7.9µM*	i	1%
O=C(NCc1ccco1)c1cc2c(s1)CCCCC2	5%	11µM*	i	-3%[38.3 µM]
O=C(CSc1cc(Cl)ccc1Cl)NCCN1C(=O)CSC1=O	7%	-9%	i	-2%
COc1cc2nc(N3CCOCC3)nc(NC3CC3)c2cc1OC	nt	-9%	nt	0%
COc1cccc(CN2CCCC(c3nc(C)ncc3-c3ccc(F)cc3)C2)c1OC (centres undefined)	nt	nt	nt	0%
CC(Oc1ccccc1)C(=O)NCC1Cc2cc(F)cc(-c3ccccn3)c2O1 (centres undefined)	nt	nt	nt	0%
Cc1noc(C)c1CSc1nnc(C)c(=O)[nH]1	9%[46.1 µM]	-22%	-108%*	0%
COc1ccc(Cl)cc1N(C)c1nc(N2CCN(S(=O)(=O)c3ccc(C)cc3)CC2)c2ccccc2n1	nt	8%	nt	1%
CCCCNc1ccc2c(c1)C1CC2CCN1C(=O)OCc1ccccc1 (centres undefined)	7%	8.9µM*	i	8%
CCOc1ccc(C2C=C(c3ccccc3)Nc3nnnn32)cc1 (centres undefined)	2%	7.1µM*	i	5%
O=C(CSc1nc2ccccc2o1)Nc1ccc(N2CCOCC2)c(Cl)c1	7%	6.3µM*	i	0%
CCCCCCCCCCCCCCCCOC(=O)N1CCN(/[N+]([O-])=N/Oc2ccc([N+](=O)[O-])cc2[N+](C)=O)CC1	nt	-5%	nt	1%
Cc1ccc(-c2csc(NC(=O)c3ccc(Br)cc3)c2C(=O)O)cc1	-13%	2µM*	i	0%
O=C(Nc1ccc2oc(-c3ccccc3Cl)nc2c1)c1ncn[nH]1	-15%	?	i	-4%[38.3 µM]
COc1ccc(C(=O)Cc2nnc(C)s2)cc1	2%[46.1 µM]	7.1µM*	i	1%
c1csc(CSc2nc3ccccc3s2)c1	nt	7.9µM*	i	nt
Cc1ccc(C(=O)NC(C)CCc2ccccc2)cc1S(=O)(=O)N1CCOCC1 (centres undefined)	-5%	-10%	i	1%
SMILES	TCR act	BRCA1 expr up	Akt phos inh	PINK1 expr mod
CC(=O)Nc1ccc2nc(SCC(=O)Nc3ccc(N4CCOCC4)c(Cl)c3)sc2c1	-2%	13µM*	i	0%
Cc1cc(C)cc(-n2ccn(CC(=O)Nc3cc(C)ccc3C)c(=O)c2=O)c1	nt	nt	nt	0%
CCOC(=O)c1nnc(-c2ccccc2)nc1Oc1ccc(Cl)cc1	3%	-32%	-119%*	0%
CCN(CC)S(=O)(=O)c1ccc(NC(=O)C2COc3ccccc3O2)cc1 (centres undefined)	3%	-22%	-121%*	-2%
O=C(NCCc1c[nH]c2ccccc12)c1cnc2n(c1=O)CCS2	-7%[46.1 µM]	2%	i	1%
Cc1ccc(Nc2nc(N)nc(CSc3nccn3C)n2)c(C)c1	1%	7.1µM*	i	-3%
O=C(C1CCC(Cn2c(=O)c3sccc3n(Cc3ccccc3F)c2=O)CC1)N1CCOCC1 (centres undefined)	nt	nt	nt	-1%
Cc1ccc(Cc2nc(-c3ccccn3)no2)cc1	2%	2.2µM*	i	0%
O=C(CSc1nc2ccccc2o1)Nc1nncs1	3%	4%	-116%*	-1%
CCOCc1nnc(NC(=O)c2ccco2)s1	-4%	15%	-123%*	-1%

Compound activity deposited in PubChem BioAssay by National Center for Advancing Translational Sciences (NCATS).
